90 compounds from PubChem BioAssay AID1445 (SRMLSC, 2008) can be followed below.

About 910 (0.41%) of roughly 220,000 compounds were called active. The sample holds actives, similar compounds and a random draw of the others, so the mix is not that of the screen.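 How the source made its calls: active means primary inhibition above the hit cutoff, then over 50% inhibition at one or more dose response concentrations (cut at about 23% in these data, passing the limit was not always enough); inconclusive means conflicting primary data, or primary hits not chosen for dose response; inactive means low primary inhibition, or under 50% at every dose.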 Results with a measured potency or affinity are listed apart.

Sequence of Aminopeptidase N (Plasmodium falciparum (isolate 3D7)) (O96935 whole entry, looked up): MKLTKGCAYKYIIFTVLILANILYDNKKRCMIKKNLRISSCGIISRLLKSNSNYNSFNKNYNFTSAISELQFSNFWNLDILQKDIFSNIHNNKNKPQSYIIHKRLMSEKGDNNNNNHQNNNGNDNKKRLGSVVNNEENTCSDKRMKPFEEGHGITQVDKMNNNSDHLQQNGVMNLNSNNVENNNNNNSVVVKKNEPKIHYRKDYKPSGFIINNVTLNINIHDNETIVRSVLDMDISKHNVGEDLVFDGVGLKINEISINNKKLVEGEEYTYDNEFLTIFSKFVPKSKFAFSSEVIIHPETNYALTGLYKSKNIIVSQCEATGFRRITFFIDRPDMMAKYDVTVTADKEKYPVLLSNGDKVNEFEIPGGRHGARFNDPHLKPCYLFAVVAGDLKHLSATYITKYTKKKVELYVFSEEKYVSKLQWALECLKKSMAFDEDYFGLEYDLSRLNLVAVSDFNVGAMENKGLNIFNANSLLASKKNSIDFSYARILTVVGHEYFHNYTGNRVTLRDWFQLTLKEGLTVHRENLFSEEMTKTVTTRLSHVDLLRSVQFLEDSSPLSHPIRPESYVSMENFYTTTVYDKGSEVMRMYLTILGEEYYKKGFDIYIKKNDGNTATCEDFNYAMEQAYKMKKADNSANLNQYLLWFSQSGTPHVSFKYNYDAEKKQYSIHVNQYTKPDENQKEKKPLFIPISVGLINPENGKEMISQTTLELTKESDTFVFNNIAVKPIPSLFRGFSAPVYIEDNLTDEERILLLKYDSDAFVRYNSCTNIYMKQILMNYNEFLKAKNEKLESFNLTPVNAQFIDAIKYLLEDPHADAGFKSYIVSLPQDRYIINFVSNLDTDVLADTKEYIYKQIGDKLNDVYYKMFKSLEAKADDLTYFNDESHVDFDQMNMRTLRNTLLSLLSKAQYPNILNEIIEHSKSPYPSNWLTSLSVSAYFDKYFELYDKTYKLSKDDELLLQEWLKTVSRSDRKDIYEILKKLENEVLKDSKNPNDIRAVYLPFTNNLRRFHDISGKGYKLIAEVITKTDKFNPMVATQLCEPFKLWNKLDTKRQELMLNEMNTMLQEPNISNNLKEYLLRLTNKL

The assay addresses Aminopeptidase N (Plasmodium falciparum (isolate 3D7)) (UniProt O96935). The assay can be described thus: P. falciparum M1AAP inhibitors, biochemical, fluorogenic H-Leu-NHMec substrate, 1536-well (AID 1445).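 Further: plate controls were DMSO full reaction for no effect and no enzyme background for full effect.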 The conditions noted are these: recombinant M1AAP, H-Leu-NHMec fluorogenic kinetic assay; at 30 µM, stronger effect = higher value unless noted.
For `COc1ccccc1/C=C1\SC(=S)N(N2C(=O)CCCC2=O)C1=O`, the inhibition (commonly the drop in the measured response relative to a control, in per cent) is 3% (inactive). As for `COc1ccc([N+](=O)[O-])cc1N(CC(O)CN1CCCC1)S(=O)(=O)c1ccc(C)cc1` (stereo not given), the figure is 2.31% (inactive); as for `Cc1ccc(NC(=O)CSc2nnc(-c3ccco3)c(-c3ccco3)n2)cc1`, 25% (active); as for `COC(=O)n1c(=O)oc2ccccc21`, 6.55% (inactive). To `Cc1cccc(C)c1NS(=O)(=O)c1ccc(OCCNS(C)(=O)=O)cc1` belongs -0.18% (inactive); to `CCCNC(=O)NCCc1c(C)[nH]c2ccccc12`, 23.5% (active); to `O=C(NCc1ccco1)C1CCN(S(=O)(=O)c2cccc3cccnc23)CC1`, 0.35% (inactive). As for `COc1cc(/C=C/C(=O)O)cc(S(=O)(=O)Nc2ccc3c(c2)OCO3)c1OC`, the figure is 10.2% (inactive); as for `COCc1c(Br)c(C)nc(OCC(=O)N/N=C/c2cc(C)n(-c3ccc([N+](=O)[O-])cc3)c2C)c1C#N`, 12% (inactive).

In the case of `O=[N+]([O-])c1ccc(Cl)c(-c2ccc(/C=N/c3c(-c4ccco4)nc4ccccn34)o2)c1`, the inhibition is 6.65% (inactive). For `O=C(N/N=C/c1cc(Br)cc(Br)c1O)c1ccncc1`, the inhibition was 36.7% (inactive). As for `CCC(C)(C)n1nnnc1C(c1ccc2ncccc2c1)N1CCCCCC1` (stereo not given), the figure is 4.86% (inactive); as for `COc1cc(C(=O)Nc2ccc([N+](=O)[O-])cn2)cc(OC)c1OC`, 13.8% (inactive); as for `CCN(Cc1ccccc1)C(=O)c1cc(COc2c(F)cccc2F)on1`, 5% (inactive). As for `N#C/C(=C\c1ccc(Cl)cc1)c1nc2ccccc2o1`, the figure is 15.7% (inactive); as for `COc1ccccc1NC1=NC(C)(C)N=C(N)N1`, 0.34% (inactive). As for `Cc1ccc(S(=O)(=O)Nc2ccc(Cl)cc2C(=O)c2ccccc2)cc1`, the figure is 3.73% (inactive).

For `CC(C)CC1C(C#N)=C(N)Oc2n[nH]c(-c3cccs3)c21` (stereo not given), the inhibition is -0.26% (inactive). As for `S=C(c1ccc(Br)cc1)N1CCN(Cc2ccccc2)CC1`, the figure is 12.5% (inactive); as for `CN(C(=O)c1c[nH]c(=O)cc1C(F)(F)F)c1ccc(Cl)c(Cl)c1`, -1.25% (inactive). To `Cc1ccc(S(=O)(=O)N2c3ccccc3CC2C)cc1` (stereo not given) belongs 2.44% (inactive); to `O=C(Nc1ccc2c(c1)OCO2)C1CCCN(S(=O)(=O)c2cccs2)C1` (stereo not given), 13.9% (inactive); to `CCC1=NN2C(=N)/C(=C/c3cc(C)n(Cc4ccccc4)c3C)C(=O)N=C2S1`, 1.28% (inactive). In the case of `CCCc1cc(=O)oc2c(C)c3occ(C)c3cc12`, the inhibition was -0.02% (inactive). As for `O=C(O)c1c2c(nc3ccc(S(=O)(=O)N4CCC(C(=O)NC5CCCCCC5)CC4)cc13)CCCC2`, the figure is 23.1% (inactive); as for `O=C(NCc1ccncc1)C1CCN(S(=O)(=O)Cc2ccccc2)CC1`, 22.4% (inactive); as for `CCOCCCNCc1cccc(OCc2ccc(F)cc2)c1`, -0.98% (inactive). To `CC(C)C(C)NC(=O)CSc1nc2scc(-c3ccco3)c2c(=O)n1-c1ccccc1` (stereo not given) belongs 4.78% (inactive). To `CN(C)c1oc(-c2ccccc2)nc1C#N` belongs 11% (inactive); to `O=c1[nH]c(CN2CCN(c3ccc([N+](=O)[O-])cc3)CC2)nc2ccsc12`, 25.9% (active); to `O=C(Nc1cccc(S(=O)(=O)N2CCCCC2)c1)c1ccccc1NS(=O)(=O)c1ccc(F)cc1`, 11.5% (inactive).

Consider `COc1cc(/C=C/C(=O)OCC(=O)NCc2cccs2)ccc1OC(F)F`, for which the inhibition was 4.72% (inactive). As for `CC1(CC(=O)N/N=C/c2cc3c(cc2Br)OCO3)OCCO1`, the figure is 9.79% (inactive).

As for `CC(=O)Nc1ccc(-c2nnc(SCC(=O)Nc3ccc4c(c3)oc3ccccc34)n2C)cc1`, the inhibition was 8.23% (inactive). To `CCCC1=[N+](CC(C)=O)CCn2c(C)ccc21` belongs 6.47% (inactive); to `O=C(NCc1cccnc1)c1cc([N+](=O)[O-])ccc1N1CCOCC1`, 4.23% (inactive); to `O=C1CCCN1CCC1CCCCN1Cc1nc(-c2cnccn2)no1` (stereo not given), -4.06% (inactive). To `[2H]c1c([2H])c([2H])c(-c2nc(N3CCCCCC3)sc2C(=O)c2ccccc2)c([2H])c1[2H]` belongs 6.9% (inactive); to `COC(=O)c1c(-c2ccc3ccccc3c2)csc1NC(=O)Cc1ccc(OC)c(OC)c1`, -5.43% (inactive); to `Cc1cccc(NC(=S)NCCc2ccc3c(c2)OCCO3)c1C`, 0.53% (inactive). As for `COc1ccc(-c2csc(NC(=O)c3ccc(OCC(=O)N4CCOCC4)c(OC)c3)n2)cc1OC`, the figure is -0.86% (inactive).

As to `COc1ccc2cc3cc(C(=O)NCCCN4CCOCC4)oc3nc2c1`, the inhibition is 18.2% (inactive). To `Cc1ccc(Cn2c(SCCN3CCOCC3)nc3c2c(=O)n(C)c(=O)n3C)cc1` belongs 23.8% (active); to `CC(C)CCNC(=O)C(c1ccco1)N(CCCO)C(=O)Cn1nnc(-c2ccc(F)cc2)n1` (stereo not given), 2.71% (inactive); to `O=C(CCC1N=C2c3ccccc3N=C(SCc3ccc(Cl)cc3)N2C1=O)NCc1ccco1` (stereo not given), 11.4% (inactive).

In the case of `Cc1cc(=O)oc2c(N)c(O)ccc12`, the inhibition is 8.69% (inactive).

On to `COc1cc(N2CN=c3s/c(=C\c4ccccn4)c(=O)n3C2)cc(OC)c1OC`, for which the inhibition was 5.01% (inactive). To `CC(C)N(C)C1CCN(C(=O)Nc2ccc(Cl)cc2)CC1` belongs 3.02% (inactive); to `CC(C)(C)c1cc(C(=O)N/N=C/c2ccccc2O)n(-c2ccccc2)n1`, 11.1% (inactive); to `CCCCOC(=O)Nc1nnc(CCOCC)s1`, 2.38% (inactive). To `O=C(Nc1ccc(Br)cc1)c1cccn1-c1ncc(C(F)(F)F)cc1Cl` belongs -0.41% (inactive); to `CCCc1nnc(NC(=O)NCCN2C(=O)C3C4C=CC(C4)C3C2=O)s1` (stereo not given), 0.7% (inactive); to `CCOC(=O)Cc1nnc(NC(=O)CSc2nnc3c4ccccc4n(C)c3n2)s1`, 14% (inactive). Consider `CCOc1cc(/C=C2\C(=O)N(c3nc(-c4ccc(Br)cc4)cs3)N=C2c2ccccc2)ccc1O`, for which the inhibition is 15.7% (inactive). As for `CC1CCCCN1C(=O)COc1ccc2ccc(=O)oc2c1` (stereo not given), the figure is -2.26% (inactive). To `CCCCn1c(N)c(S(=O)(=O)c2ccc(C)cc2)c2nc3ccccc3nc21` belongs 12.5% (inactive); to `COc1ccc(C2CC(c3c(-c4ccccc4)c4cc(Cl)ccc4[nH]c3=O)=NN2S(C)(=O)=O)cc1OC` (stereo not given), 13.3% (inactive); to `CCN(CC)c1ccc(NC(=O)c2cccnc2)c(C)c1`, 3.17% (inactive). To `C=CCOc1c2ccc(C(=O)NCc3ccc(OC)cc3)cc2nn1C` belongs 15.3% (inactive); to `CN(NS(=O)(=O)c1ccc(Cl)cc1)c1ncc(C(F)(F)F)cc1Cl`, 3.99% (inactive). Turning to `Cc1ccc(S(=O)(=O)NCC(=O)N(CC(=O)NCC2CCCO2)C2CCCC2)cc1` (stereo not given), the inhibition is 4.45% (inactive). As for `Cc1onc(-c2ccccc2Cl)c1C(=O)Nc1cccc(-c2cn3cccnc3n2)c1`, the figure is 26.2% (active); as for `Cc1nc2ccccc2c2oc(C(=O)NC3CC3)cc12`, 1.86% (inactive). To `CCOC(=O)c1[nH]c2ccc(Br)cc2c1NC(=O)CCN1CCOCC1` belongs 4.62% (inactive); to `O=S(=O)(Nc1cccnc1)c1cccc(Cl)c1`, -0.41% (inactive). `O=C(COc1ccc(Br)cc1)N1CCOCC1`: the inhibition is -2.69% (inactive). As for `CCCCNC(=O)Cn1c(=O)oc2cc(S(=O)(=O)N3CC(C)CC(C)C3)ccc21` (stereo not given), the figure is 2.08% (inactive). Consider `Brc1cc2c(cc1C1Nc3ccccc3C3C=CCC31)OCO2` (stereo not given), for which the inhibition is 6.9% (inactive).

In the case of `O=C(N/N=C/c1cc([N+](=O)[O-])ccc1O)c1ccncc1`, the inhibition was 18.8% (inactive). Turning to `CCc1cccc(CC)c1NC(=O)COC(=O)c1ccc(F)c(S(=O)(=O)N(CC)CC)c1`, the inhibition is 3.7% (inactive). To `CC(NCC1(N2CCOCC2)CCCCC1)C(=O)Nc1ccc(Cl)cc1Cl` (stereo not given) belongs -2.83% (inactive); to `Nc1cc(N)nc(SCc2cccnc2)n1`, -6.1% (inactive); to `O=C(O)CCCC(=O)N1N=C(c2ccccc2)CC1c1cccs1` (stereo not given), -2.7% (inactive).

`Cc1cccc(S(=O)(=O)NNC(=O)c2cc(-c3ccc(F)cc3)nc3ccccc23)c1`: the inhibition is 15.2% (inactive). `O=[N+]([O-])c1cc(S(=O)(=O)Nc2ccccc2)ccc1NCc1cccnc1`: the inhibition is 6.72% (inactive). As for `COc1cccc(C(=O)Nn2c(C)nnc2-n2nc(C)cc2C)c1`, the figure is 8.95% (inactive); as for `COc1ccc(C2C(C(=O)OCC(=O)Nc3ccc(C)cc3)CCC(=O)N2c2ccc(OC)cc2)cc1` (stereo not given), 23.9% (active). Consider `O=C(O)Cc1sc(-c2cccnc2)nc1-c1ccc(Br)cc1`, for which the inhibition is 9.14% (inactive).

As to `CCOC(=O)Cc1nnc(NC(=O)C(CC)Sc2nc(C)cc(=O)[nH]2)s1` (stereo not given), the inhibition is 11% (inactive). As for `O=C(CSc1nccn1-c1cccc(Cl)c1)Nc1ccc2c(c1)OCCO2`, the figure is 24.5% (active); as for `COc1ccc2c(c1)C(=O)N(c1ccccc1OC)C(=O)C2(C)C`, 11.7% (inactive); as for `CC(Cc1cccs1)NC(=S)Nc1ccc(Cl)c(Cl)c1` (stereo not given), -3.88% (inactive). Turning to `Nc1ccc(-c2nc3cc(N)ccc3s2)cc1`, the inhibition is 13% (inactive). Turning to `NNC(=O)C1CC1c1ccccc1` (stereo not given), the inhibition is -1.25% (inactive). Regarding `c1ccc2c(c1)N1CCN=C1N2CCN1CCCCC1`, the inhibition was 5.87% (inactive). To `CCC(C)NC(=O)CSc1nc2ccsc2c(=O)n1NC(=O)c1ccccc1` (stereo not given) belongs 15.2% (inactive); to `CC1(CC(=O)N/N=C/c2cc([N+](=O)[O-])c(O)cc2O)OCCO1`, 9.24% (inactive); to `O=C(NCc1ccc(Cl)cc1)C1CCN(S(=O)(=O)c2ccccc2)CC1`, 11.8% (inactive). As for `O=C1C(C2=NC(C(=O)O)C3C(=O)N(c4ccccc4)C(=O)C23)=C(O)c2ccccc21` (stereo not given), the figure is 10.7% (inactive); as for `CCC(=O)c1ccc(N2CCN(S(=O)(=O)c3ccccc3)CC2)c(F)c1`, -2.32% (inactive).
